Experimental data from PubChem BioAssay.
Activity calls are given as the source filed them.

How the values were obtained:
Albumin (Bos taurus) = Albumin (Bos taurus) (UniProt P02769); assay: compounds binding labelled BSA control protein – biochemical, small-molecule microarray, Alexa647 label, 635/667 nm fluorescence, artefact control for SMM control protein annotation, profiling panel (AID 1118); details: BSA-A647 binding, fluorescence 635 nm, higher = more signal;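 note: score merges 667 nm emission intensity and signal-to-noise per printed compound spot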
Chain of Albumin (Bos taurus) (P02769 whole entry, looked up): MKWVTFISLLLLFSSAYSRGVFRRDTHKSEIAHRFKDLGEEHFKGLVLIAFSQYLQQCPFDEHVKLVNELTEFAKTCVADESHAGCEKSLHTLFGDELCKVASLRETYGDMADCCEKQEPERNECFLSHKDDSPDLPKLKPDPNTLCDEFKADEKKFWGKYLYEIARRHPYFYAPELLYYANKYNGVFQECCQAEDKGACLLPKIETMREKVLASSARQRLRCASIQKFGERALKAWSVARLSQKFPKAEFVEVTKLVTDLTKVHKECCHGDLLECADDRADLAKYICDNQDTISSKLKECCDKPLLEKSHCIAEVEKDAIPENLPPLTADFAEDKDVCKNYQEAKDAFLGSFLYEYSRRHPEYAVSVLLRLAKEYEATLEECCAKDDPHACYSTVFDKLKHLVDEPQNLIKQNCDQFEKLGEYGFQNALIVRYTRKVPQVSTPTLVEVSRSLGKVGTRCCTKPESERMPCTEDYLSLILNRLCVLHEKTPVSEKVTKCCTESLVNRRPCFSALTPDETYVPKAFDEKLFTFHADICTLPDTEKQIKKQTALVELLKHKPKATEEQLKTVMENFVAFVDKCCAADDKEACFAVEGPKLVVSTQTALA

[1] = probe aXIP binding to arrayed compounds – biochemical, NeuroSMM set, 635/667 nm fluorescence, primary screen (AID 1119); details: small-molecule microarray, higher = more signal, called active from +8 up or from −8 down;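 note: probe is the protein aXip251-270 applied at 1 µg/mL to compound-printed slides; binding of probe to printed compounds measured as 667 nm fluorescence plus signal to noise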
[2] = probe aNOTCH3 binding on compound microarray – biochemical, small-molecule microarray, 635/667 nm fluorescence, primary screen (AID 1120); details: higher = more signal;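 note: probe is a biotin-tagged antibody raised against NOTCH3 rather than NOTCH3 protein; score merges spot fluorescence near 667 nm with spot signal to noise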
[3] = probe aNOTCH2 binding on compound microarray – biochemical, small-molecule microarray, 635/667 nm fluorescence, primary screen (AID 1121); details: higher = more signal;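 note: score merges feature fluorescence read at 667 nm with its signal to noise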
[4] = target: Carbonic anhydrase 2 (Homo sapiens) (UniProt P00918); assay: compounds binding carbonic anhydrase 2 – biochemical, small-molecule microarray, Alexa647-labelled CAII, profiling panel (AID 1122); details: CAII-A647 binding fluorescence, higher = more signal
[5] = COS7 lysate on small-molecule microarray, probe aHis, 635 nm (AID 1123); details: COS7 cell lysate, fluorescence, higher = more signal;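 note: z-score combines 667nm fluorescence intensity with signal-to-noise per printed compound spot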
[6] = probe aLAP1 signal on lysate-treated microarray – cell lysate, small-molecule microarray, COS7 lysate, primary screen (AID 1124); details: probe aLAP1, fluorescence, higher = more signal;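 note: lysate comes from COS7 cells expressing LAP1 and is applied at 0.3 µg/mL; score merges spot fluorescence near 667 nm with signal-to-noise over triplicate slides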
Sam68 (KHDRBS1) = assay: compounds binding KHDRBS1 protein – biochemical, small-molecule microarray, 635 nm fluorescence, primary screen (AID 1125); details: higher = more signal;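 note: score merges 667 nm channel intensity with signal to noise over triplicate slides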
[7] = system: Chordin-like protein 2 (CHRDL2); assay: compounds binding chordin-like 2 – biochemical, small-molecule microarray, 635 nm fluorescence, primary screen (AID 1126); details: fluorescence 635 nm, higher = more signal;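 note: printed compound slides probed with Chrdl2 protein at 4 µg/mL for 1 h at 4 C; score merges 667 nm emission intensity with signal to noise over three replicate slides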
[8] = target: Concanavalin-A (Canavalia ensiformis) (UniProt P02866); assay: compounds binding concanavalin A lectin – biochemical, small-molecule microarray, Alexa647 label, 635 nm, artefact control for SMM control protein annotation, primary screen (AID 1127); details: ConA-A647 binding fluorescence, higher = more signal;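 note: z combines 667 nm emission intensity with signal-to-noise across three replicate slides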
Chain of Concanavalin-A (Canavalia ensiformis) (P02866 whole entry, looked up): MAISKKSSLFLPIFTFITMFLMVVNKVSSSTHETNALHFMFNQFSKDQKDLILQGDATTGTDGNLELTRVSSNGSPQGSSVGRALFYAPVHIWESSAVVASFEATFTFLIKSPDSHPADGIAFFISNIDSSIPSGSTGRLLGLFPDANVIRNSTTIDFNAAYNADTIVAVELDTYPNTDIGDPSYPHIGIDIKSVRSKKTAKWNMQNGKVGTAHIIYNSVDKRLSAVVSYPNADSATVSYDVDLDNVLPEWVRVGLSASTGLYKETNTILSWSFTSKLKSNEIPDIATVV

[9] = compounds binding Alexa647 anti-His antibody – biochemical, small-molecule microarray, 635 nm fluorescence, artefact control for SMM control protein annotation, primary screen (AID 1128); details: higher = more signal;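 note: score merges feature fluorescence with signal-to-noise for each printed compound spot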
[10] = system: Human papillomavirus type 1a E7 protein (residues 1-88); assay: HPV1a E7 small-molecule binders, primary screen, biochemical, small-molecule microarray, residues 1-88, 635 nm (AID 1129); details: small-molecule microarray binding, fluorescence 635 nm; higher = more signal
[11] = target: Focal adhesion kinase 1 (Homo sapiens) (UniProt Q05397); assay: PTK2 protein binding on printed compound slides – biochemical, small-molecule microarray, 635/667 nm fluorescence, BSA, DTT, primary screen (AID 1130); details: 635 nm fluorescence, higher = more signal;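 note: composite of spot emission at 667 nm and signal to noise over triplicate slides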
Chain of Focal adhesion kinase 1 (Homo sapiens) (Q05397 whole entry, looked up): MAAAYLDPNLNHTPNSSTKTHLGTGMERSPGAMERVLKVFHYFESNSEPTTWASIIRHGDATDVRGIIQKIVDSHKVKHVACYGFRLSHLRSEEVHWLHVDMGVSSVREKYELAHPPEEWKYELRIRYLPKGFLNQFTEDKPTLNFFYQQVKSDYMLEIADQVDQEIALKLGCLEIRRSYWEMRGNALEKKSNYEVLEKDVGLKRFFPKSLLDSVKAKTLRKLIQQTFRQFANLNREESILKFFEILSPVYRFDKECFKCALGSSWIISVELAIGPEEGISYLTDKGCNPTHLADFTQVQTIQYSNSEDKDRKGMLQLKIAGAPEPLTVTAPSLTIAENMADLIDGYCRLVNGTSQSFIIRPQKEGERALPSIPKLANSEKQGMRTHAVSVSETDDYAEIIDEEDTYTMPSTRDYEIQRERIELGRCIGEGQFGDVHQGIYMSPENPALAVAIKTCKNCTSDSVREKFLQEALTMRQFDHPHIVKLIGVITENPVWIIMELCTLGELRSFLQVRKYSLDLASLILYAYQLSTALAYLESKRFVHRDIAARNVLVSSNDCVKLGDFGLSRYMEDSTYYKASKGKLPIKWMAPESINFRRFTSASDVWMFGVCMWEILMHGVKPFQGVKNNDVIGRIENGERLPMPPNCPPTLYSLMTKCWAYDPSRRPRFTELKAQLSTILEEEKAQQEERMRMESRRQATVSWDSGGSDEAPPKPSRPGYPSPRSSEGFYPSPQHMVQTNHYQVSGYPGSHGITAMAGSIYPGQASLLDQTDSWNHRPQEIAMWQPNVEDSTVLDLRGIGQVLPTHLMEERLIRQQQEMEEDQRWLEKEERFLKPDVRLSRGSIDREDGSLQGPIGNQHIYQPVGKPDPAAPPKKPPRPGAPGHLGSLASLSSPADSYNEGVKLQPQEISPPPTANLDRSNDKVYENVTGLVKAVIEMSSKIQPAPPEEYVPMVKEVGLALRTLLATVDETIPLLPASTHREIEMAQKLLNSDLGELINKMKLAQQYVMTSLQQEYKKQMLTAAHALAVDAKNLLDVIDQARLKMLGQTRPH

[12] = system: Fibrinogen (Alexa647-labelled); assay: Alexa647-fibrinogen binding to printed small molecules – biochemical, small-molecule microarray, 635/667 nm fluorescence, artefact control for SMM control-protein annotation, profiling panel (AID 1131); details: fibrinogen-A647 binding fluorescence, higher = more signal;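 note: z-score merges 667 nm fluorescence with per-spot signal-to-noise over triplicate slides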
[13] = target: Follistatin (Homo sapiens) (UniProt P19883); assay: FST protein binding to printed compounds – biochemical, small-molecule microarray, 635/667 nm fluorescence, primary screen (AID 1132); details: 635 nm fluorescence, higher = more signal
Chain of Follistatin (Homo sapiens) (P19883 whole entry, looked up): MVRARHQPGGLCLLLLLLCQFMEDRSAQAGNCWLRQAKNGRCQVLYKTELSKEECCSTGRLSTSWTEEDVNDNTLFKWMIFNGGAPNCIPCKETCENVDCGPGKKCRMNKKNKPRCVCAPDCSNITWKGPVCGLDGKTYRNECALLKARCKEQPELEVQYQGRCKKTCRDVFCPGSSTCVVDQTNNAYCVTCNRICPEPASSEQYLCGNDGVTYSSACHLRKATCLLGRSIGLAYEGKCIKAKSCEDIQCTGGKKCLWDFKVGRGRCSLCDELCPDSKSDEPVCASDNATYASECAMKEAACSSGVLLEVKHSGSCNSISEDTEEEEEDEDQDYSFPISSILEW

[14] = target: Fibroblast growth factor 2 (Homo sapiens) (UniProt P09038); assay: basic fibroblast growth factor binding to printed compounds – biochemical, small-molecule microarray, 635/667 nm fluorescence, primary screen (AID 1133); details: FGF2, fluorescence 635/667, higher = more signal
Chain of Fibroblast growth factor 2 (Homo sapiens) (P09038 whole entry, looked up): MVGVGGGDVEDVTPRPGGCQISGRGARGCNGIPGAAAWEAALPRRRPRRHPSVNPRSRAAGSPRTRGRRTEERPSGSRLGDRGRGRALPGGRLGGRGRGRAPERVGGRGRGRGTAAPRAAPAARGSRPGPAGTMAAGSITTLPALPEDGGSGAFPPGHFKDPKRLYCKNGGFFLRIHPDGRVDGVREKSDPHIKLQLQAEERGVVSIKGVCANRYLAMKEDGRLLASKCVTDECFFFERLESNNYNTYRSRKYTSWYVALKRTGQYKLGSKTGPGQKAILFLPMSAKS

[15] = JC-1 mitochondrial potential readout, lung cancer cells – cell-based, A549, JC-1 fluorescence, basal, 24 h, 100 nL, profiling panel (AID 1138); details: higher = more signal;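 note: A549 lung adenocarcinoma cells under basal conditions with no added stimulus; test concentration not given here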
Lefty1 = Lefty1 protein binding to printed compounds – biochemical, small-molecule microarray, 635/667 nm fluorescence, primary screen (AID 1139); details: fluorescence 635/667, higher = more signal
[16] = system: wheat germ agglutinin (Triticum aestivum), Alexa647-labelled; assay: Alexa647-WGA lectin binding to printed small molecules – biochemical, small-molecule microarray, 635/667 nm fluorescence, artefact control for SMM control-protein annotation, profiling panel (AID 1140); details: WGA-A647 binding, 635 nm fluorescence, higher = more signal;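 note: score merges 667 nm feature emission with signal to noise over triplicate slides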
[17] = target: Luciferin 4-monooxygenase (Photinus pyralis) (UniProt P08659); assay: inhibition of purified Photinus pyralis luciferase – biochemical, luminescence, purified enzyme, 2006 set, primary screen (AID 1141); details: purified firefly luciferase, SteadyGlo luminescence, 30 min; higher = more signal, called active from +8 up or from −8 down;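 note: cell-free assay with purified firefly luciferase at 100 ng per well in PBS; test concentration not given here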
Chain of Luciferin 4-monooxygenase (Photinus pyralis) (P08659 whole entry, looked up): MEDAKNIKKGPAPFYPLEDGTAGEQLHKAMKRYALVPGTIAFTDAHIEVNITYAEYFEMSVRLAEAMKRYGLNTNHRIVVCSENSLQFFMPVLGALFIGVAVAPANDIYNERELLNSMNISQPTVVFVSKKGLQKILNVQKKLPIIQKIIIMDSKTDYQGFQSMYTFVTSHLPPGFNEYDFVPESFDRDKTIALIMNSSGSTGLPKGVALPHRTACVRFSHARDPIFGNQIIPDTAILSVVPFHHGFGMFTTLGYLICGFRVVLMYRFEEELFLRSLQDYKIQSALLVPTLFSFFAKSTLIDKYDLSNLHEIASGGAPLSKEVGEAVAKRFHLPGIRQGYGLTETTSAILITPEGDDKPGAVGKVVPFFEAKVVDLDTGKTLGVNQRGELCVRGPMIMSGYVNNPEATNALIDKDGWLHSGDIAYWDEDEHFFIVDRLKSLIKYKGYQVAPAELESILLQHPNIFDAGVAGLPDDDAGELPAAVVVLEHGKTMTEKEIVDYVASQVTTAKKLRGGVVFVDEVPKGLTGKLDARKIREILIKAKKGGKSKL

| Structure (SMILES) | composite z-score (Albumin (Bos taurus)) | composite Z-score [1] | composite z-score [2] | composite z-score [3] | composite z-score [4] | composite z-score [5] | composite z-score [6] | composite z-score (Sam68 (KHDRBS1)) | composite z-score [7] | composite z-score [8] | composite z-score [9] | composite z-score [10] | composite z-score [11] | composite z-score [12] | composite z-score [13] | composite z-score [14] | z-score [15] | composite z-score (Lefty1) | composite z-score [16] | z-score [17] |
| --- | --- | --- | --- | --- | --- | --- | --- | --- | --- | --- | --- | --- | --- | --- | --- | --- | --- | --- | --- | --- |
| C[N+](C)(C)CCCCNC(=O)[C@H]1C[C@H]2C(=O)N[C@@H](Cc3ccccc3)C(=O)N2[C@H]1c1cccc(OCCO)c1 | -1.43 | 0.466 (inactive) | 0.0401 | -0.1 | 0.542 | 1.71 | 1.3 | 0.669 | 1.5 | 1.1 | 2.93 | 0.566 | 0.193 | 0.578 | 1.48 | 1.87 | -0.243 | 1.69 | -0.4 | -0.598 (inactive) |
| CC(C)C[C@@H]1NC(=O)[C@@]23C(=O)N[C@@H](Cc4ccccc4)C2[C@H](C)[C@@]2(C)O[C@H]2C3/C=C/C/C=C\CNC(=O)CNC1=O (stereo not given in full) | 0.0829 | -0.568 (inactive) | -0.0869 | -0.14 | 0.719 | 0.283 | 0.0471 | 0.613 | 0.322 | 0.423 | 0.256 | 0.088 | -0.0353 | 0.177 | 0.929 | 0.766 | -0.0173 | 0.938 | 0.375 | -0.321 (inactive) |
| COc1cc(C(O)C2C=CC3C(=O)N(c4ccccc4)C(=O)C3N2Nc2ccccc2)cc(OC)c1OC (stereo not given) | 0.993 | 0.328 (inactive) | 0.416 | -0.0742 | 0.573 | 2.89 | 0.496 | 1.31 | -0.872 | 1.15 | 1.04 | 1.21 | 0.655 | 1 | 1.14 | -0.085 | -0.193 | -0.383 | 1.24 | -0.171 (inactive) |
| CCOC(=O)C[C@H]1[C@H](OC(=O)c2cc3ccccc3oc2=O)[C@@H](NC(=O)CC(C)C)c2cc(OCCCO)ccc2N1C(=O)Cc1ccc(OC)cc1 | 0.136 | 0.642 (inactive) | -0.0376 | -0.146 | 0.607 | 0.935 | 0.18 | 0.887 | 0.0676 | 0.433 | 0.0111 | 0.43 | -0.0515 | 0.942 | 0.642 | 0.443 | 0.613 | 0.849 | 0.158 | 0.411 (inactive) |
| COC(=O)C[C@H]1O[C@@]2(C[C@@H]1[Si](C)(C)C)C(=O)N(C)c1ccccc12 | 0.18 | -0.701 (inactive) | 0.0306 | -0.111 | 0.288 | 0.689 | 0.186 | 0.86 | 0.268 | 0.332 | 0.324 | 0.643 | -0.203 | 0.78 | 0.501 | 0.0172 | 1.63 | 0.453 | 0.0729 | -1.85 (inactive) |
| C=CCN1Cc2ccccc2[C@H]2OC(c3ccc(OCCCO)cc3)=N[C@@]2(CCS(=O)(=O)c2ccccc2)C1=O | 0.465 | 1.79 (inactive) | 0.0562 | -0.0135 | 0.614 | 3.07 | 0.333 | 1.31 | 0.843 | 1.16 | 2.05 | 1.22 | 0.621 | 0.0869 | 1.37 | 1.37 | 0.35 | 0.507 | 0.77 | -0.884 (inactive) |
| C=C1C(=O)C=C2CN(C(=O)c3ccccc3)[C@@](Cc3ccc(OC)cc3)(C(=O)OC)[C@@H]12 | 1.07 | 0.579 (inactive) | 0.711 | 0.11 | 0.523 | 3.32 | 0.471 | 1.3 | -0.639 | 1.14 | 1.07 | 1.26 | 0.408 | 1.02 | 1.29 | -0.0686 | -0.322 | 0.381 | 1.13 | 3.22 (inactive) |
| CCCN1C(=O)[C@]2(CCC(=O)OC(C)(C)C)N=C(c3ccc(OCCCO)cc3)O[C@@H]2c2ccccc21 | 0.151 | -0.12 (inactive) | -0.0044 | -0.0732 | 0.2 | 1.42 | 0.651 | 0.8 | 0.405 | 1.03 | 0.144 | 1.01 | 0.497 | 0.496 | 1.49 | 0.714 | 0.719 | 0.37 | 0.0961 | -1.55 (inactive) |
| O=C(NCc1ccc(F)cc1)[C@H]1C[C@H]2C(=O)N3CCC[C@H]3C(=O)N2[C@H]1c1ccc(O)cc1 | -1.3 | 0.081 (inactive) | -0.303 | -0.198 | -0.0109 | -0.136 | 1.09 | -0.732 | 0.857 | 0.72 | -0.279 | -0.825 | -0.753 | 0.137 | 0.699 | 0.75 | -0.0591 | -0.557 | -0.554 | -0.0877 (inactive) |
| COc1ccc([Si](C)(C)[C@H]2[C@H](CC(=O)N3Cc4ccccc4C[C@H]3CO)O[C@@]3(C(=O)N(c4ccccc4)c4ccccc43)[C@@H]2C)cc1 | 0.622 | 0.319 (inactive) | 0.204 | -0.126 | 0.306 | 0.994 | 0.374 | 1.29 | 1.22 | 1.09 | 1.27 | 1.19 | 0.0758 | 0.96 | 1.37 | 1.64 | 1.78 | 1.48 | 0.771 | 0.16 (inactive) |
